Some targets named below: HOXA4 (Homo sapiens, UniProt Q00056 201-287); HOXB4 (Homo sapiens, UniProt P17483 148-234, V174I); ALX4 (Homo sapiens, UniProt Q9H161 200-286, Q225E).
Experiment in all cases: PBM; 200 nM protein, PBS
Common to all, as to conditions: dsDNA, one strand shown

In test [1] the target is T1, VENTX (Homo sapiens, UniProt O95231 78-163, R121Q).
T1 sequence: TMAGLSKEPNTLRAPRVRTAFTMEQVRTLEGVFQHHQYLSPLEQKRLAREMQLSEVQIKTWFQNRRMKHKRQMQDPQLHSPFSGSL

Test [2] concerns the target T2, VENTX (Homo sapiens, UniProt O95231 78-163).
T2 sequence: T1 sequence with Q44R

The target in test [3] is ALX3 (Homo sapiens, UniProt O95076 139-225, N203Q).
ALX3 (Homo sapiens, UniProt O95076 139-225, N203Q), sequence (O95076 139-225 N203Q): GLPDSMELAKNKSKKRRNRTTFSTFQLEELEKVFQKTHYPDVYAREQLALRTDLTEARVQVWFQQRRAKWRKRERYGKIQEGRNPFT
The target of test [4] is ALX3 (Homo sapiens, UniProt O95076 139-225).
ALX3 (Homo sapiens, UniProt O95076 139-225), sequence (O95076 139-225): as the sequence (O95076 139-225 N203Q) above, with Q65N counted along it
For test [5], the target named is VAX1 (Homo sapiens, UniProt Q5SQQ9 86-172).
VAX1 (Homo sapiens, UniProt Q5SQQ9 86-172), sequence (Q5SQQ9 86-172): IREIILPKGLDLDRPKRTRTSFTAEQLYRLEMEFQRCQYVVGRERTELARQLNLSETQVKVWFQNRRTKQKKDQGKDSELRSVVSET
The target of test [6] is VAX1 (Homo sapiens, UniProt Q5SQQ9 86-172, T142I).
VAX1 (Homo sapiens, UniProt Q5SQQ9 86-172, T142I), sequence (Q5SQQ9 86-172 T142I): as the sequence (Q5SQQ9 86-172) above, with T57I counted along it
The target in test [7] is ALX3 (Homo sapiens, UniProt O95076 139-225, N203S).
ALX3 (Homo sapiens, UniProt O95076 139-225, N203S), sequence (O95076 139-225 N203S): as the sequence (O95076 139-225 N203Q) above, with Q65S counted along it
The target of test [8] is VAX1 (Homo sapiens, UniProt Q5SQQ9 86-172, K157R).
VAX1 (Homo sapiens, UniProt Q5SQQ9 86-172, K157R), sequence (Q5SQQ9 86-172 K157R): as the sequence (Q5SQQ9 86-172) above, with K72R counted along it
Test [9] deals with HOXB9 (Homo sapiens, UniProt P17482 171-250, T197M).
HOXB9 (Homo sapiens, UniProt P17482 171-250, T197M), sequence (P17482 171-250 T197M): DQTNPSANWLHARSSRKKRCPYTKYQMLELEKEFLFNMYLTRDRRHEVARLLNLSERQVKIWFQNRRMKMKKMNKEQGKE
For test [10], the target named is HOXC9 (Homo sapiens, UniProt P31274 178-260, K195R).
HOXC9 (Homo sapiens, UniProt P31274 178-260, K195R), sequence (P31274 178-260 K195R): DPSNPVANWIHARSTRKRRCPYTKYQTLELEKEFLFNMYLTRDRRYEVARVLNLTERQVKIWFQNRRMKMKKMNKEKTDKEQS
The target of test [11] is HOXA7 (Homo sapiens, UniProt P31268 116-202).
HOXA7 (Homo sapiens, UniProt P31268 116-202), sequence (P31268 116-202): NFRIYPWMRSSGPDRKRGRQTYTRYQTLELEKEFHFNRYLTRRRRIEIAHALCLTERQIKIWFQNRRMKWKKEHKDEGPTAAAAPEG
In test [12] the target is HOXC10 (Homo sapiens, UniProt Q9NYD6 254-340).
HOXC10 (Homo sapiens, UniProt Q9NYD6 254-340), sequence (Q9NYD6 254-340): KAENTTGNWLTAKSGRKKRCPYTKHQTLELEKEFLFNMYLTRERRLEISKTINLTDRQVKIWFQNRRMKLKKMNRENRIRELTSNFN
Test [13] addresses HOXB6 (Homo sapiens, UniProt P17509 132-218, K202E).
In test [14] the target is HOXC9 (Homo sapiens, UniProt P31274 178-260).
HOXC9 (Homo sapiens, UniProt P31274 178-260), sequence (P31274 178-260): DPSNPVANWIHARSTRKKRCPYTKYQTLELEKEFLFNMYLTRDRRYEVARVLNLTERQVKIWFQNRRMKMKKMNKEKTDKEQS
The target of test [15] is HOXC9 (Homo sapiens, UniProt P31274 178-260, R193K).
HOXC9 (Homo sapiens, UniProt P31274 178-260, R193K), sequence (P31274 178-260 R193K): as the sequence (P31274 178-260) above, with R16K counted along it
In test [16] the target is HOXC10 (Homo sapiens, UniProt Q9NYD6 254-340, K271E).
HOXC10 (Homo sapiens, UniProt Q9NYD6 254-340, K271E), sequence (Q9NYD6 254-340 K271E): as the sequence (Q9NYD6 254-340) above, with K18E counted along it
The target in test [17] is HOXC9 (Homo sapiens, UniProt P31274 178-260, R222W).
HOXC9 (Homo sapiens, UniProt P31274 178-260, R222W), sequence (P31274 178-260 R222W): as the sequence (P31274 178-260) above, with R45W counted along it
Test [18] concerns the target HOXA7 (Homo sapiens, UniProt P31268 116-202, W177C).
The target in test [19] is HOXB6 (Homo sapiens, UniProt P17509 132-218).
HOXB6 (Homo sapiens, UniProt P17509 132-218), sequence (P17509 132-218): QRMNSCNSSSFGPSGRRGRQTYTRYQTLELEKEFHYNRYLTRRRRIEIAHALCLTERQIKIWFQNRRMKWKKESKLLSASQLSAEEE
The target of the next test is T3, PAX4 (Homo sapiens, UniProt O43316 9-242, R200K).
T3 sequence: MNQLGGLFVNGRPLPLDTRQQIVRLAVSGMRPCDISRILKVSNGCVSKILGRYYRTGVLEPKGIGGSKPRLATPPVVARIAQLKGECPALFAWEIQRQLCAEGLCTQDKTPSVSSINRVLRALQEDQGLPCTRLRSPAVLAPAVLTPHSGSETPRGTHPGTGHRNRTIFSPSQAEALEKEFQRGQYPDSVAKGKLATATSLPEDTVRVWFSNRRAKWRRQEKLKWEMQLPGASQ

The target in test [20] is HOXB9 (Homo sapiens, UniProt P17482 171-250).
HOXB9 (Homo sapiens, UniProt P17482 171-250), sequence (P17482 171-250): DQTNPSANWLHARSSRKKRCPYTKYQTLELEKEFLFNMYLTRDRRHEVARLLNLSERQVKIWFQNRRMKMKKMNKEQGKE
Test [21] deals with HOXB9 (Homo sapiens, UniProt P17482 171-250, R186Q).
HOXB9 (Homo sapiens, UniProt P17482 171-250, R186Q), sequence (P17482 171-250 R186Q): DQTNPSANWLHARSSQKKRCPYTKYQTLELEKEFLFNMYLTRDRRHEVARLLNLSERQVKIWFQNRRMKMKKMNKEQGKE
Test [22] has as its target PRRX1 (Homo sapiens, UniProt P54821 80-166, F113S).
In test [23] the target is T4, VENTX (Homo sapiens, UniProt O95231 78-163, Y115F).
T4 sequence: T1 sequence with Y38F, Q44R

Test [24] addresses PRRX1 (Homo sapiens, UniProt P54821 80-166).
For test [25], the target named is HOXD13 (Homo sapiens, UniProt P35453 263-343, T313R).
HOXD13 (Homo sapiens, UniProt P35453 263-343, T313R), sequence (P35453 263-343 T313R): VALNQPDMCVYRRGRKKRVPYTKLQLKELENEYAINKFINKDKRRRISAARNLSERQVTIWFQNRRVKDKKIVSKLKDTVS
Test [26] deals with HOXD13 (Homo sapiens, UniProt P35453 263-343).
HOXD13 (Homo sapiens, UniProt P35453 263-343), sequence (P35453 263-343): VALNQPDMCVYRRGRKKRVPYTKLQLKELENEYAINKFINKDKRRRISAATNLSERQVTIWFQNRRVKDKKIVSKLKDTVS
In test [27] the target is HOXD13 (Homo sapiens, UniProt P35453 263-343, T313A).
HOXD13 (Homo sapiens, UniProt P35453 263-343, T313A), sequence (P35453 263-343 T313A): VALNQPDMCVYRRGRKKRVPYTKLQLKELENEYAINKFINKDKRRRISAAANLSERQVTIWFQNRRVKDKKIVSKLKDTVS

Residue numbers refer to the chain shown, from its start.

For 7 sequences, binding signal results are on record in article PMC11006913.

HOXA7 (Homo sapiens, UniProt P31268 116-202, W177C), sequence (P31268 116-202 W177C): as the sequence (P31268 116-202) above, with W62C counted along it
HOXB6 (Homo sapiens, UniProt P17509 132-218, K202E), sequence (P17509 132-218 K202E): as the sequence (P17509 132-218) above, with K71E counted along it
HOXB4, sequence (P17483 148-234 V174I): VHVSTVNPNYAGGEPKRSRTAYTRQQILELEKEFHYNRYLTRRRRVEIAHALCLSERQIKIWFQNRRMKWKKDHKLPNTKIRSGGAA
ALX4, sequence (Q9H161 200-286 Q225E): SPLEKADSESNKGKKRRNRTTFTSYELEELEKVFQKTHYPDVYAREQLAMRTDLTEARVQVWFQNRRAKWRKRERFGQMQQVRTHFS
PRRX1 (Homo sapiens, UniProt P54821 80-166, F113S), sequence (P54821 80-166 F113S): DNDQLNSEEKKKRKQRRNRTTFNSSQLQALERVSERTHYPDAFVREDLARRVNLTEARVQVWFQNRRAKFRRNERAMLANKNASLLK
HOXA4, sequence (Q00056 201-287): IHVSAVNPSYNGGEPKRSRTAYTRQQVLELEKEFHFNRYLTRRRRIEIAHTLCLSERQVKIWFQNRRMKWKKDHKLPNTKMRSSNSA
PRRX1 (Homo sapiens, UniProt P54821 80-166), sequence (P54821 80-166): as the sequence (P54821 80-166 F113S) above, with S34F counted along it

Regarding AGTTATCC, the binding signal is 9.65 upbm affinity estimate (log intensity, higher = more binding, comparable within an allelic series) in the test with VENTX [1]; 10.1 upbm affinity estimate (log intensity, higher = more binding, comparable within an allelic series) with VENTX [2]; 11.1 upbm affinity estimate (log intensity, higher = more binding, comparable within an allelic series) with HOXA4.
For the sequence CACATTAG, the binding signal is 11 upbm affinity estimate (log intensity, higher = more binding, comparable within an allelic series) in the test with VENTX [1]; 8.26 upbm affinity estimate (log intensity, higher = more binding, comparable within an allelic series) in the test with ALX3 [3]; 10.6 upbm affinity estimate (log intensity, higher = more binding, comparable within an allelic series) with ALX3 [4]; 11.3 upbm affinity estimate (log intensity, higher = more binding, comparable within an allelic series) with VAX1 [5]; 10.8 upbm affinity estimate (log intensity, higher = more binding, comparable within an allelic series) with VAX1 [6]; 8.21 upbm affinity estimate (log intensity, higher = more binding, comparable within an allelic series) in the test with ALX3 [7]. Besides, in the test with VAX1 [8], the binding signal is 11 upbm affinity estimate (log intensity, higher = more binding, comparable within an allelic series).
For the sequence ATTATTAC, the binding signal in the test with HOXB9 [9] was 10 upbm affinity estimate (log intensity, higher = more binding, comparable within an allelic series); with HOXC9 [10] it was 12.5 upbm affinity estimate (log intensity, higher = more binding, comparable within an allelic series); with HOXA7 [11], 11.2 upbm affinity estimate (log intensity, higher = more binding, comparable within an allelic series); with HOXC10 [12] it was 12.1 upbm affinity estimate (log intensity, higher = more binding, comparable within an allelic series); in the test with HOXB6 [13] it was 10 upbm affinity estimate (log intensity, higher = more binding, comparable within an allelic series); in the test with HOXC9 [14], 12.6 upbm affinity estimate (log intensity, higher = more binding, comparable within an allelic series). Also, the binding signal was 12.5 upbm affinity estimate (log intensity, higher = more binding, comparable within an allelic series) with HOXC9 [15]; 11.6 upbm affinity estimate (log intensity, higher = more binding, comparable within an allelic series) in the test with HOXC10 [16]; 11 upbm affinity estimate (log intensity, higher = more binding, comparable within an allelic series) in the test with HOXC9 [17]; 8.99 upbm affinity estimate (log intensity, higher = more binding, comparable within an allelic series) with HOXA7 [18]; 11.7 upbm affinity estimate (log intensity, higher = more binding, comparable within an allelic series) with HOXB6 [19].
With CATTAATA, the binding signal with HOXB9 [9] was 10.2 upbm affinity estimate (log intensity, higher = more binding, comparable within an allelic series); with HOXC9 [10] it was 12.7 upbm affinity estimate (log intensity, higher = more binding, comparable within an allelic series); in the test with HOXA7 [11], 11.5 upbm affinity estimate (log intensity, higher = more binding, comparable within an allelic series); with HOXC10 [12] it was 12.2 upbm affinity estimate (log intensity, higher = more binding, comparable within an allelic series); with PAX4, 11.6 upbm affinity estimate (log intensity, higher = more binding, comparable within an allelic series); with HOXB6 [13], 10.1 upbm affinity estimate (log intensity, higher = more binding, comparable within an allelic series). Besides, the binding signal is 12 upbm affinity estimate (log intensity, higher = more binding, comparable within an allelic series) with HOXB9 [20]; 13.6 upbm affinity estimate (log intensity, higher = more binding, comparable within an allelic series) with HOXB4; 12.6 upbm affinity estimate (log intensity, higher = more binding, comparable within an allelic series) with HOXC9 [14]; 12.6 upbm affinity estimate (log intensity, higher = more binding, comparable within an allelic series) in the test with HOXC9 [15]; 11.9 upbm affinity estimate (log intensity, higher = more binding, comparable within an allelic series) with HOXC10 [16]; 11.7 upbm affinity estimate (log intensity, higher = more binding, comparable within an allelic series) with HOXB9 [21]. The binding signal with HOXC9 [17] was 11.1 upbm affinity estimate (log intensity, higher = more binding, comparable within an allelic series); with HOXA7 [18], 9 upbm affinity estimate (log intensity, higher = more binding, comparable within an allelic series); with HOXB6 [19], 11.9 upbm affinity estimate (log intensity, higher = more binding, comparable within an allelic series).
On to CCGATTAC, for which the binding signal with VENTX [1] was 10.3 upbm affinity estimate (log intensity, higher = more binding, comparable within an allelic series); with PRRX1 [22], 9.76 upbm affinity estimate (log intensity, higher = more binding, comparable within an allelic series); with VENTX [23] it was 10.4 upbm affinity estimate (log intensity, higher = more binding, comparable within an allelic series); with PRRX1 [24] it was 11.8 upbm affinity estimate (log intensity, higher = more binding, comparable within an allelic series).
With CAATAAAA, the binding signal is 10.1 upbm affinity estimate (log intensity, higher = more binding, comparable within an allelic series) with HOXB9 [9]; 13.2 upbm affinity estimate (log intensity, higher = more binding, comparable within an allelic series) with HOXC9 [10]; 12.9 upbm affinity estimate (log intensity, higher = more binding, comparable within an allelic series) with HOXC10 [12]; 11.2 upbm affinity estimate (log intensity, higher = more binding, comparable within an allelic series) with ALX4; 12.7 upbm affinity estimate (log intensity, higher = more binding, comparable within an allelic series) with HOXB9 [20]; 13.2 upbm affinity estimate (log intensity, higher = more binding, comparable within an allelic series) with HOXC9 [14]. The binding signal in the test with HOXD13 [25] was 11.2 upbm affinity estimate (log intensity, higher = more binding, comparable within an allelic series); with HOXC9 [15] it was 13.2 upbm affinity estimate (log intensity, higher = more binding, comparable within an allelic series); with HOXD13 [26], 12.5 upbm affinity estimate (log intensity, higher = more binding, comparable within an allelic series); with HOXC10 [16] it was 12.5 upbm affinity estimate (log intensity, higher = more binding, comparable within an allelic series); in the test with HOXD13 [27] it was 12.3 upbm affinity estimate (log intensity, higher = more binding, comparable within an allelic series); with HOXB9 [21] it was 12.4 upbm affinity estimate (log intensity, higher = more binding, comparable within an allelic series). The binding signal with HOXC9 [17] is 11.7 upbm affinity estimate (log intensity, higher = more binding, comparable within an allelic series).
Regarding TCGTAAAA, the binding signal is 9.97 upbm affinity estimate (log intensity, higher = more binding, comparable within an allelic series) with HOXB9 [9]; 13.1 upbm affinity estimate (log intensity, higher = more binding, comparable within an allelic series) in the test with HOXC9 [10]; 12.8 upbm affinity estimate (log intensity, higher = more binding, comparable within an allelic series) in the test with HOXC10 [12]; 12.6 upbm affinity estimate (log intensity, higher = more binding, comparable within an allelic series) with HOXB9 [20]; 13.2 upbm affinity estimate (log intensity, higher = more binding, comparable within an allelic series) with HOXC9 [14]; 11.1 upbm affinity estimate (log intensity, higher = more binding, comparable within an allelic series) with HOXD13 [25]. The binding signal is 13 upbm affinity estimate (log intensity, higher = more binding, comparable within an allelic series) with HOXC9 [15]; 12.3 upbm affinity estimate (log intensity, higher = more binding, comparable within an allelic series) with HOXD13 [26]; 12.3 upbm affinity estimate (log intensity, higher = more binding, comparable within an allelic series) with HOXC10 [16]; 12.2 upbm affinity estimate (log intensity, higher = more binding, comparable within an allelic series) with HOXD13 [27]; 12 upbm affinity estimate (log intensity, higher = more binding, comparable within an allelic series) with HOXB9 [21]; 11.3 upbm affinity estimate (log intensity, higher = more binding, comparable within an allelic series) with HOXC9 [17].
